{"source": "PubChem BioAssay (NCATS)", "note": "Inconclusive results are not listed. A number with no mark means an inactive call. The source made the active and inactive calls. Calls come from the whole dose curve; as a rule, active = well fitted activation curve with a large enough effect; inconclusive = small, poorly fitted or top-dose-only effect; inactive = no such curve, though single readings can be large or run the other way. Potency is the fitted concentration of half-maximal effect."}
{"target": "Rap guanine nucleotide exchange factor 3 (Homo sapiens) (UniProt O95398)", "sequence (O95398 whole entry, looked up)": "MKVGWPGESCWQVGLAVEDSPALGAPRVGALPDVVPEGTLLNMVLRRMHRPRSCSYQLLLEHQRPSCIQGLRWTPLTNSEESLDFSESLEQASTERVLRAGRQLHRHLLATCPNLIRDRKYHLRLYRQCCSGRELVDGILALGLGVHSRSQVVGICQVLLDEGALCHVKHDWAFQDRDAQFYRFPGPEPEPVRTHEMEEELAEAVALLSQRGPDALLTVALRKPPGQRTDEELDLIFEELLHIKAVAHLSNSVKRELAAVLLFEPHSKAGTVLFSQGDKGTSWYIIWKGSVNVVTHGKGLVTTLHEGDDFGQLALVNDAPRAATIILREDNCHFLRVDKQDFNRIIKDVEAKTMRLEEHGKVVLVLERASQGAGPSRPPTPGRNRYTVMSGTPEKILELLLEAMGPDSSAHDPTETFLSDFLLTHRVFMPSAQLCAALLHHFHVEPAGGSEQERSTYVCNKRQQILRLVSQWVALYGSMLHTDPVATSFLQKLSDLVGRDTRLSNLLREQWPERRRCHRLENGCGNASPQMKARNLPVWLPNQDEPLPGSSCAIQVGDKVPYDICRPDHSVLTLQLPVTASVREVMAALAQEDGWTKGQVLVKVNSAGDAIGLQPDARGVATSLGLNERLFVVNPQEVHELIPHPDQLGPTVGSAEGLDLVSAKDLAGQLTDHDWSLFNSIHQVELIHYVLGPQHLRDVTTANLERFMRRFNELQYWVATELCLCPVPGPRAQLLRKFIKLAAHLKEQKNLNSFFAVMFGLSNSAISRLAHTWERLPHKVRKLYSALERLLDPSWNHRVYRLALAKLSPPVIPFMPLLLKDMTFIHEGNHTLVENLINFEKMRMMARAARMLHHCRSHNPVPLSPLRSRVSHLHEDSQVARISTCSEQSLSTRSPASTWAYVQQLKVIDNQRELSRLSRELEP", "assay": "Confirmatory qHTS for agonist of cAMP-regulated guanine nucleotide exchange factor 3 (EPAC1) (AID 1645881); note: nearly all actives have a fitted effect of over 75% in size;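 for activation: EPAC1 catalysed release of BODIPY-GDP from Rap1B seen as fluorescence loss; 100% = effect of cAMP agonist control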", "conditions": "EPAC1 Rap1B BODIPY-GDP exchange fluorescence; series mostly up to 154 µM; activation: at the top concentration", "units": {"activation": "%"}}
{"smiles": "COc1cc2c(cc1NC(=O)C(C)Oc1ccc(Cl)cc1Cl)oc1ccccc12", "note": "(stereo not drawn)", "activation": 13.8}
{"smiles": "CCn1c2ccccc2c2cc(NC(=O)c3ccc(=O)oc3)ccc21", "Potency": "112 µM (active)"}
{"smiles": "CCCCCCn1c(=O)[nH]c2nc3cc(N)c(C)cc3nc2c1=O", "Potency": "112 µM (active)"}
{"smiles": "OCCCCC#Cc1c(-c2ccsc2)sc2ccccc12", "activation": 25.6}
{"smiles": "COC(=O)c1c(SC)nc2ccccc2c1OCc1ccc(Cl)cc1", "activation": 17.8}
{"smiles": "COCc1ccccc1C1=CC(=O)C[C@H](c2ccc(F)cc2)C1", "activation": 21.2}
{"smiles": "CC(NC(=O)c1ccc(Br)s1)c1ccncc1", "note": "(stereo not drawn)", "activation": 24.6}
{"smiles": "COc1cccc(-c2nc(N3CCN(c4ccccc4)CC3)c3ccccc3n2)c1O", "activation": 28.2}
{"smiles": "Cc1cc(Br)cc(C=Nc2ccc(N3CCOCC3)cc2)c1O", "activation": 27.8}
{"smiles": "O=C1/C(=C\\c2cccnc2)Sc2ccccc21", "activation": 15}
{"smiles": "O=S(=O)(Nc1ccccc1N1CCCCC1)c1ccccc1", "activation": 21.1}
{"smiles": "Cc1cccc(CNC(=O)c2ccc(-c3nc(CS(=O)(=O)c4ccccc4)c(C)o3)cc2)c1", "activation": -5.61}
{"smiles": "Cc1ccc(CNc2cc(C)nc3nc(-c4ccc(C)cc4)nn23)cc1", "activation": 21.3}
{"smiles": "CCOc1ccc(NC(=O)CSc2nc(-c3cccc(Cl)c3)nc3c2Cc2c(CO)cnc(C)c2O3)cc1", "activation": 6.94}
{"smiles": "COc1cc(NC(=O)CCNC(=O)Cn2ccc3ccccc3c2=O)cc(OC)c1OC", "activation": 10.8}
{"smiles": "COc1ccc(-n2c(O)c(/C=N/NS(=O)(=O)c3cc(C)ccc3C)c3ccccc3c2=O)cc1OC", "activation": 24.5}
{"smiles": "CCOc1ccccc1N1CCN(C(=O)c2cc3c(s2)CCC3)CC1", "activation": 24.2}
{"smiles": "COc1cc2c(cc1OC)C(c1cccc(Cl)c1)CC(=O)N2", "note": "(stereo not drawn)", "activation": 6.02}
